Values joined by “and” are separate entries in the source; they are usually repeats but may differ in a detail not shown here. Identical values can stand only once. Compounds without any hit were thinned out: in the full panel of roughly 83,000, 20% have a hit.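 The test compound was applied at a single concentration to cells in 96-well plates for 48 hours, and percent growth was recorded.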 Active and inactive are the calls of the source. Rule for the calls: active = growth percent below 10; inactive = the rest.

The experiment relates to HL-60(TB) leukemia. The experiment can be described thus: NCI-60 one-dose screen, 48 h (100 = growth as untreated, 0 = no growth, -100 = all killed). As to conditions: 10 µM unless noted.
Turning to `CCCCCOC(=O)c1ccc(NC(=O)CNCC(C)C)cc1`, the growth was 84.6% (inactive).
For `CCC(=O)Oc1ccc(-c2ccccc2)cc1Br` the value was 96.5% (inactive).
The result for `CN1CCN(Cc2ccc(NC(=O)c3cncc(C#Cc4cnccc4C(F)(F)F)c3)cc2C(F)(F)F)CC1` reads 38.4% (inactive).
Take `CCOc1ccc(Nc2nc3c(s2)C(=O)c2ccccc2C3=O)cc1`: the growth was 25.1% (inactive).
Consider `O=C(Nc1ccc(Cl)cc1)c1cc2ccccc2cc1O`, for which the growth is -8.5% (active) and -29.4% (active).
The result for `O=[N+]([O-])c1ccc(Oc2cccnc2)c([N+](=O)[O-])c1` reads -10.1% (active); that for `COc1cc(-c2nc(SCCC(C)C)nc(Nc3ccccc3Cl)c2C#N)cc(OC)c1OC`, 101% (inactive); that for `COc1cc2c(cc1OC)C1(C)N(CC2)C(=O)OC1(C)C` (stereo not given), -79.2% (active).
Take `CCCC1(CN2c3ccccc3Sc3ccc(Cl)cc32)CCN(CC)C1` (stereo not given): the growth was 31.8% (inactive).
Turning to `COc1cc(-c2nn(C)nc2-c2cc3ccccc3s2)cc(OC)c1OC`, the growth is -3.84% (active).
Consider `O=C1c2ccccc2C(=O)c2c1oc1c2c(=O)[nH]c2ccc(Cl)cc21`, for which the growth was 94.5% (inactive).
Regarding `CCCCCC(=O)OCCC1CCCCC1`, the growth was 109% (inactive).
Take `COc1ccc(-c2nnc(SCC(=O)Nc3ccc(C(=O)/C=C/c4ccccc4)cc3)n2-c2ccccc2)cc1OC`: the growth was 65.3% (inactive).
The result for `N#CC1=C(Nc2ccccc2Cl)SC(c2ccccc2O)NC1=O` (stereo not given) reads 93.1% (inactive).
Turning to `O=C(Nc1ccc(-n2ccc3c(NC(=O)c4ccccc4)nccc32)cc1)c1ccc(N2CCOCC2)c(C(F)(F)F)c1`, the growth was 24.8% (inactive).
The result for `O=c1[nH]c(=S)[nH]n1C(=S)n1[nH]c(=S)[nH]c1=O` reads 99.1% (inactive); that for `C/C=C/C(=O)OCCCCCCCCCCCC`, 85.2% (inactive).
On to `O=C(Cn1c(-c2ccc([N+](=O)[O-])cc2)nc2ccccc21)NNC(=O)c1cccnc1`, for which the growth is 65.9% (inactive).
In the case of `C#CC[C@@H]1C[C@]2(C)[C@H]3CC=C4[C@H]5CC(C)(C)CC[C@]5(C(=O)NCCCCN)CC[C@@]4(C)[C@]3(C)CC[C@H]2C(C)(C)[C@H]1OC(C)=O`, the growth was -46.5% (active).
`COc1ccc2c(Nc3ccc(NS(C)(=O)=O)cc3)c3ccccc3nc2c1`: the growth is -8.29% (active).
`COc1ccc(-c2csc(NC(=O)N3CCN(c4cc5c(cc4F)c(=O)c(C(=O)O)cn5C4CC4)CC3)n2)cc1`: the growth was -11.6% (active).
`Cc1cc(N(CCNc2ccnc3cc(Cl)ccc23)Cc2ccco2)nc(Cl)n1`: the growth is -61.9% (active).
For `CC1=CC2(C)/C=C(C)/C=C\CC(O)/C=C3/C=CC(=C4C(=O)OC2(CC1C)C4=O)OC3` (stereo not given) the value was -54.9% (active); for `O=C1C(Cl)=C(NCc2ccco2)C(=O)c2ccccc21`, 85% (inactive).
`O=C(CSc1nc(-c2ccccc2)[nH]c1S(=O)(=O)c1ccccc1)NC1CC1`: the growth was 101% (inactive).

For the origin of these results see PubChem BioAssay (NCI).
